Drawing on PubChem BioAssay AID758 (NMMLSC, 2007), this text covers GTP binding activity (percent of control) for 5 molecules.

The whole screen tested about 190,000 compounds, of which about 110 (0.058%) were called active. Not shown: some 2% with an inconclusive outcome. The sample as a whole holds a higher share of actives than the screen did. Unmarked numbers belong to inactive results.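 How the source made its calls: active means fluorescent GTP binding to Rab7 beads changed by at least 20 points from the 100% baseline, either direction, mostly lower; inconclusive means compound itself probably fluorescent, or too few beads counted; inactive means the rest.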

The assay relates to Rab7 GTPase wild type (dog), Bodipy-FL-GTP binding. In words: wildtype dog Rab7 nucleotide binding alteration – biochemical, multiplex bead flow cytometry, primary screen (AID 758).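 Further: median green fluorescence of bound Bodipy-FL-GTP per Rab7 bead population.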 Particulars: GST-Rab7 beads, fluorescent GTP binding, at 10 µM, actives lie on both sides.
For the molecule `O=C(Cc1ccccc1)N1CCN(C2CCCCCC2)CC1`, the GTP binding activity (percent of control) was 98%.
With `CCOc1ccc(C2SCC(=O)Nc3c2c(C)nn3C2CCOC(C)(C)C2)cc1` (stereo not given), the GTP binding activity (percent of control) is 79% (active).
Regarding `COP(=O)(OC)C(NC(=O)c1ccc(C)cc1)C(Cl)(Cl)Cl` (stereo not given), the GTP binding activity (percent of control) is 99%.
In the case of `CCCC(C)n1[nH]c(=O)c2c1NC(=O)CSC2c1ccc(OC)c(OC)c1` (stereo not given), the GTP binding activity (percent of control) is 100%.
On to `CN(C)CCCN=Cc1c(O)n(Cc2ccco2)c(=O)[nH]c1=O`, for which the GTP binding activity (percent of control) is 104%.
